“And” between values parts separate entries of the source, which are not always exact repeats. Equal values may be shown once. Hit rate of the full screen: of about 5,500 compounds, about 2,000 (36%) were called active. Roughly 18% stayed inconclusive and do not appear here. No stated cut-off is given here; in the data, active means normalized growth mostly below about 0.91 (no sharp cut-off); inconclusive means no clear call, values can overlap the other calls; inactive means mostly above about 0.92. The list shows a part of the results.
Test: chemical genetic growth profiling, strain panel (AID 1159580);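 further: tested at 20 µM; growth read once vehicle control cultures reached saturation at 30 °C; 1 = growth at the plate median or of vehicle wells; lower values mean less growth of the strain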
Conditions: growth OD

Measured: normalized growth

C[N+](C)(C)CCOC(N)=O
inactive: S. cerevisiae deletion strains, locus YKL068W, active compounds read low 0.981 | S. cerevisiae deletion strains, locus YKL085W, strain MDH1 (second series), active compounds read low 0.969 | S. cerevisiae deletion strains, locus YKL085W, strain MDH1, active compounds read low 0.969 | S. cerevisiae deletion strains, locus YKL160W, strain elf1, active compounds read low 1.02 | S. cerevisiae deletion strains, locus YKL190W, strain CNB1, active compounds read low 1 | S. cerevisiae deletion strains, locus YKR001C, strain vps1, active compounds read low 0.991 | S. cerevisiae deletion strains, locus YKR026C, strain gcn3, active compounds read low 0.988 | S. cerevisiae deletion strains, locus YKR091W, strain srl3, active compounds read low 1 | S. cerevisiae deletion strains, locus YLL001W, strain dnm1, active compounds read low 0.998 | S. cerevisiae deletion strains, locus YLL026W, active compounds read low 1 | S. cerevisiae deletion strains, locus YLL041C, strain sdh2, active compounds read low 1.01 | S. cerevisiae deletion strains, locus YLR027C, strain aat2, active compounds read low 1.01 | S. cerevisiae deletion strains, locus YLR039C, strain RIC1, active compounds read low 0.993 | S. cerevisiae deletion strains, locus YLR058C, strain SHM2, active compounds read low 1 | S. cerevisiae deletion strains, locus YLR102C, strain apc9, active compounds read low 0.986 | S. cerevisiae deletion strains, locus YLR113W, strain HOG1, active compounds read low 0.959 | S. cerevisiae deletion strains, locus YLR221C, strain rsa3, active compounds read low 1.01 | S. cerevisiae deletion strains, locus YLR258W, strain gsy2, active compounds read low 1.02 | S. cerevisiae deletion strains, locus YLR262C, strain YPT6 (second series), active compounds read low 1.02 | S. cerevisiae deletion strains, locus YLR262C, strain YPT6, active compounds read low 0.991 | S. cerevisiae deletion strains, locus YLR268W, strain sec22, active compounds read low 0.978 | S. cerevisiae deletion strains, locus YLR320W, strain mms22, active compounds read low 1.03 | S. cerevisiae deletion strains, locus YLR330W, strain CHS5, active compounds read low 1 | S. cerevisiae deletion strains, locus YLR342W, strain FKS1 (second series), active compounds read low 1.12 | S. cerevisiae deletion strains, locus YLR342W, strain FKS1, active compounds read low 1.01 | S. cerevisiae deletion strains, locus YLR357W, strain rsc2, active compounds read low 1 | S. cerevisiae deletion strains, locus YLR370C, strain arc18, active compounds read low 1.01 | S. cerevisiae deletion strains, locus YLR371W, strain rom2, active compounds read low 0.97 | S. cerevisiae deletion strains, locus YLR384C, strain iki3, active compounds read low 1.04 | S. cerevisiae deletion strains, locus YLR418C, strain cdc73, active compounds read low 0.983 | S. cerevisiae deletion strains, locus YML016C, strain PPZ1, active compounds read low 1.02 | S. cerevisiae deletion strains, locus YML032C, strain rad52, active compounds read low 0.993 | S. cerevisiae deletion strains, locus YML120C, strain ndi1, active compounds read low 1.02 | S. cerevisiae deletion strains, locus YML124C, strain tub3, active compounds read low 0.974 | S. cerevisiae deletion strains, locus YMR058W, strain fet3, active compounds read low 1.02 | S. cerevisiae deletion strains, locus YMR078C, strain ctf18, active compounds read low 0.956 | S. cerevisiae deletion strains, locus YMR125W, strain sto1, active compounds read low 1.03 | S. cerevisiae deletion strains, locus YMR129W, active compounds read low 1.02 | S. cerevisiae deletion strains, locus YMR205C, strain PFK2, active compounds read low 1.02 | S. cerevisiae deletion strains, locus YMR223W, strain ubp8, active compounds read low 0.975 | S. cerevisiae deletion strains, locus YMR231W, strain pep5, active compounds read low 1.02 | S. cerevisiae deletion strains, locus YMR263W, strain SAP30, active compounds read low 1 and 0.986 | S. cerevisiae deletion strains, locus YMR307W, strain GAS1, active compounds read low 1.16 | S. cerevisiae deletion strains, locus YNL067W, strain RPL9B, active compounds read low 0.961 | S. cerevisiae deletion strains, locus YNL071W, strain lat1, active compounds read low 1.01 | S. cerevisiae deletion strains, locus YNL128W, strain TEP1, active compounds read low 0.971 | S. cerevisiae deletion strains, locus YNL153C, strain GIM3, active compounds read low 0.963 | S. cerevisiae deletion strains, locus YNL175C, strain NOP13, active compounds read low 0.973 | S. cerevisiae deletion strains, locus YNL183C, strain NPR1, active compounds read low 0.938 | S. cerevisiae deletion strains, locus YNL197C, strain WHI3, active compounds read low 0.991 | S. cerevisiae deletion strains, locus YNL209W, strain ssb2, active compounds read low 1.01 | S. cerevisiae deletion strains, locus YNL224C, strain SQS1, active compounds read low 0.991 | S. cerevisiae deletion strains, locus YNL233W, strain BNI4, active compounds read low 0.99 | S. cerevisiae deletion strains, locus YNL248C, strain rpa49, active compounds read low 1.03 | S. cerevisiae deletion strains, locus YNL250W, strain rad50, active compounds read low 0.969 | S. cerevisiae deletion strains, locus YNL271C, strain bni1, active compounds read low 0.979 | S. cerevisiae deletion strains, locus YNL298W, strain CLA4, active compounds read low 0.977 | S. cerevisiae deletion strains, locus YNL307C, strain MCK1, active compounds read low 0.982 | S. cerevisiae deletion strains, locus YNL322C, strain KRE1 (second series), active compounds read low 1.02 | S. cerevisiae deletion strains, locus YNL322C, strain KRE1, active compounds read low 0.989 | S. cerevisiae deletion strains, locus YNR049C, strain mso1, active compounds read low 1.02 | S. cerevisiae deletion strains, locus YNR052C, strain pop2, active compounds read low 0.97 | S. cerevisiae deletion strains, locus YOL012C, strain htz1 0.907 | S. cerevisiae deletion strains, locus YOL147C, strain pex11, active compounds read low 0.978 | S. cerevisiae deletion strains, locus YOR001W, strain rrp6, active compounds read low 1.03 | S. cerevisiae deletion strains, locus YOR061W, strain CKA2, active compounds read low 1 | S. cerevisiae deletion strains, locus YOR069W, strain VPS5, active compounds read low 1 | S. cerevisiae deletion strains, locus YOR070C, strain gyp1, active compounds read low 1.01 | S. cerevisiae deletion strains, locus YOR080W, strain dia2, active compounds read low 1.03 | S. cerevisiae deletion strains, locus YOR083W, strain WHI5 (second series), active compounds read low 1.01 | S. cerevisiae deletion strains, locus YOR083W, strain WHI5, active compounds read low 1.03 | S. cerevisiae deletion strains, locus YOR106W, strain vam3, active compounds read low 1.01 | S. cerevisiae deletion strains, locus YOR136W, strain idh2, active compounds read low 0.976 | S. cerevisiae deletion strains, locus YOR144C, strain elg1, active compounds read low 0.982 | S. cerevisiae deletion strains, locus YOR184W, strain ser1, active compounds read low 0.973 | S. cerevisiae deletion strains, locus YOR231W, strain MKK1, active compounds read low 1 | S. cerevisiae deletion strains, locus YOR265W, strain rbl2, active compounds read low 1.01 | S. cerevisiae deletion strains, locus YOR270C, strain vph1, active compounds read low 1.05 | S. cerevisiae deletion strains, locus YOR290C, strain snf2, active compounds read low 1.02 | S. cerevisiae deletion strains, locus YOR316C, strain cot1, active compounds read low 0.976 | S. cerevisiae deletion strains, locus YPL051W, strain arl3, active compounds read low 1.02 | S. cerevisiae deletion strains, locus YPL055C, strain LGE1, active compounds read low 0.997 and 0.999 | S. cerevisiae deletion strains, locus YPL078C, strain atp4, active compounds read low 1.01 | S. cerevisiae deletion strains, locus YPL106C, strain sse1, active compounds read low 1.04 | S. cerevisiae deletion strains, locus YPL240C, strain hsp82, active compounds read low 1.02 | S. cerevisiae deletion strains, locus YPL241C, strain CIN2, active compounds read low 1.01 | S. cerevisiae deletion strains, locus YPL256C, strain CLN2, active compounds read low 0.993 | S. cerevisiae deletion strains, locus YPR119W, strain clb2, active compounds read low 0.973 | S. cerevisiae deletion strains, locus YPR141C, strain kar3, active compounds read low 0.973 | S. cerevisiae deletion strains, locus YPR163C, strain tif3, active compounds read low 0.985 | S. cerevisiae deletion strains, locus YPR167C, strain met16, active compounds read low 0.975 | S. cerevisiae deletion strains, strain wtn01, active compounds read low 1.01 | S. cerevisiae strains, strain wild type, active compounds read low 1.01

Reference: PubChem BioAssay AID1159580 (chemical genetic matrix, 2015)
